Active and inactive are the calls of the source. Rule for the calls: active = hit-call score of the fitted dose curve at least 0.9, where 1 is the maximum; inactive = score below 0.9.

The target in the test is Paired box protein Pax-6 (Homo sapiens) (UniProt P26367). As to the kind of experiment: ATG_Pax6_CIS: Attagene CIS-FACTORIAL HepG2 Assay for human Paired Box 6 (PAX6) (AID 2282956). As to conditions: HepG2 CIS-FACTORIAL PAX6 reporter transcription, RNA readout; actives raise or lower the signal. Here is the method: ATG_CIS is a cell-based, multiplexed-readout assay that uses HepG2, a human liver cell line, with measurements taken at 24 hours after chemical dosing in a 24-well plate.ATG_Pax6_CIS is one of 52 assay component(s) measured or calculated from the ATG_CIS assay. It is designed to make measurements of mRNA induction, a form of inducible reporter, as detected with fluorescence intensity signals by Reverse transcription polymerase chain reaction (RT-PCR) and Capillary electrophoresis technology.Data from the assay component ATG_Pax6_CIS was analyzed into 1 assay endpoint. This assay endpoint, ATG_Pax6_CIS, was analyzed with bidirectional fitting relative to DMSO as the negative control and baseline of activity. Using a type of inducible reporter, measures of mRNA for gain or loss-of-signal activity can be used to understand the reporter gene at the transcription factor-level as they relate to the gene PAX6. Furthermore, this assay endpoint can be referred to as a primary readout, because this assay has produced multiple assay endpoints where this one serves a reporter gene function. To generalize the intended target to other relatable targets, this assay endpoint is annotated to the dna binding intended target family, where the subfamily is paired box protein.
Paired box protein Pax-6 (Homo sapiens), sequence (P26367 whole entry, looked up): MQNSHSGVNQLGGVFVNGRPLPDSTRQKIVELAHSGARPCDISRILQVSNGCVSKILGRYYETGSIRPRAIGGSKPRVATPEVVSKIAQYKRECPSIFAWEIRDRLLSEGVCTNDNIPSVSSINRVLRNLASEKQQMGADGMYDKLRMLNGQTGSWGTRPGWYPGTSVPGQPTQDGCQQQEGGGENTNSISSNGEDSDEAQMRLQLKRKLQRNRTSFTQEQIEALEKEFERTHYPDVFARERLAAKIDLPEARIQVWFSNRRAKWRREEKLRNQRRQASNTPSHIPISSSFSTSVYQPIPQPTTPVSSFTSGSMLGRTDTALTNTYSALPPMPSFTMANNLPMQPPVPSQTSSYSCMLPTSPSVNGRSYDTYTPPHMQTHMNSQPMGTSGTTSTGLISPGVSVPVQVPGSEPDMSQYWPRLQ
Human liver HepG2 cells are transiently transfected with multiple reporter transcription units (MRTUs) in 6-well plates using FuGene 6 reagent (Roche; 3 ml FuGene/1 mg DNA). The MRTU constructs are regulated by a cis-regulating element (promoter). […] A major difference between the CIS and TRANS system is that in CIS activities of endogenous TFs are measured, whereas the TRANS assay evaluates changes in activities of exogenous, chimeric NR-Gal4 proteins. […] At the end of 24 hour incubation, total RNA was isolated using TriZol reagent (Invitrogen). The isolated RNA is then reverse-transcribed using oligo(dT) primer and Mo-MLV reverse transcriptase (Invitrogen) with DNAse I (Ambion) treatment for 30 min. The one-tenth of the produced cDNA was amplified by PCR using Taq DNA polymerase (Invitrogen) and two reporter sequence-specific primers. The PCR products were fluorescently labeled by primer extension with 6-arboxyfluorescein (6-FAM) 5'-labeled reporter sequence-specific primer (2 min at 95 C, 20 s at 68 C and 10 min at 72 C) and these products were digested with 5U of HpaI (New England Biolabs) for 2h at 37 C. The fragments were purified using Qiaquick PCR columns (Qiagen), analyzed on an ABI 3130xL genetic analyzer (Applied Biosystems) with peak positions identified by using a set of X-rhodamine (ROX)-labeled MapMarker1000 molecular weight standards (BioVentures). The raw capillary electrophoresis data was processed using Attagraph software (Attagene).
Consider `CCC(CC)CO`, for which the compound was called inactive.
Consider `C=C(C)CCCC(C)CCO` (stereo not given), for which the compound was classed as inactive.
Consider `CC(C)=CCCC(C)=CC(=O)O`, for which the call was inactive.
For the compound `OCCN1CCOCC1`, the compound was classed as inactive.
Consider `CC(=O)c1cccnc1`, for which the compound was classed as inactive.
For the compound `CCCO`, the compound was classed as inactive.
As to `CCCCOCCOC(=O)c1ccccc1C(=O)OCCOCCCC`, the result was inactive.
For the compound `CC1=CC(C)C(C=O)C(C)C1` (stereo not given) (tested in a mixture with another compound), the compound was called inactive.
The same measure, in the same setting: the value for `Cc1cc(O)c(C)c(C)c1O` was “inactive”; that for `CCO[Si](CCC#N)(OCC)OCC` was “inactive”.
On to `CCCCCCCCCCCCCC(=O)OCC`, for which the call was inactive.
On to `CCCCCCCCCOS(=O)(=O)O`, for which the compound was called inactive.
On to `CCCCCCC(O)CCOC(C)=O` (stereo not given), for which the compound was called inactive.
Still for that read-out and setting: then `CC(=O)C1=C(C)[C@@H]2C[C@@]3(C1)[C@H](C)CC[C@H]3C2(C)C`, with “inactive”; and `CCCCCCCCCCCCOCCOS(=O)(=O)O`, with “inactive”.
Turning to `FC(F)(F)c1ccc(Cl)c(Cl)c1`, the compound was called inactive.
In the case of `CCCCCCCCCCCCN1CCOCC1`, the result was inactive.
Still for that read-out and setting: the value for `CCOC(=O)CC(C)C` was “inactive”; that for `CC(=O)CCC=C(C)CCC=C(C)C` was “inactive”.
As to `CCOC(=O)CC1(C)OCC(C)O1` (stereo not given), the call was inactive.
With `CCCCCCC(C)O` (stereo not given), the compound was called inactive.
For `NNC(=O)OCc1ccccc1`, the compound was called inactive.
For `S=c1[nH][nH]c(=S)s1`, the compound was classed as inactive.
For the compound `CCCCCCCCCCCCS`, the compound was classed as inactive.
As to `O=C(O)c1ccco1`, the outcome was inactive.
Turning to `COC(=O)C(C)Oc1ccc(Oc2ncc(C(F)(F)F)cc2Cl)cc1` (stereo not given), the compound was classed as inactive.
Turning to `CC(O)CN` (stereo not given), the compound was classed as inactive.
For the compound `CC/C(=C(\c1ccccc1)c1ccc(OCCN(C)C)cc1)c1ccccc1`, the compound was classed as inactive.
For `CN(C)c1ccc(C=O)cc1`, the result was inactive.
The term AC50 denotes the concentration giving half of the maximal activity seen. On to `C=CCOC(=O)/C=C\C(=O)OCC=C`, for which the AC50 is 26 µM (active).
In the case of `CC(C)COC(=O)c1ccccc1O`, the result was inactive.
The same measure, in the same setting: the value for `CCCCCCCCCCCCCCCCCC(=O)OCCCCCCCCCCCCCC(C)C` was “inactive”.
Regarding `COC(=O)c1cccc(C(=O)OC)c1`, the call was inactive.
For `COc1ccc(N)c(C)c1`, the call was inactive.
As to `CC(C)C(=O)c1ccccc1`, the result was inactive.
Regarding `CCCCCCOc1ccc(O)cc1`, the AC50 was 33.4 µM (active).
On to `O=C(O)c1cccc(Cl)n1`, for which the call was inactive.
Consider `CC(=O)OCC=C(C)CCC=C(C)CCC=C(C)C`, for which the half-maximal activity concentration (AC50) is 63.8 µM (active).
As for `C=C(C)C(=O)OCCC[Si](OC)(OC)OC`, the result was inactive.
`CC/C=C\CCOC(C)OCC` (stereo not given): the result was inactive.

The record behind these values is PubChem BioAssay (EPA / NIEHS).
